# The campaign covered roughly 5,500 compounds. About 2,000 (36%) were called active. Another 18% or so got no clear call; they are omitted. The list shows a part of the results. Unmarked numbers belong to inactive results. No stated cut-off is given here; in the data, active means normalized growth mostly below about 0.91 (no sharp cut-off); inconclusive means no clear call, values can overlap the other calls; inactive means mostly above about 0.92.
# Experiment: chemical genetic growth profiling, strain panel (AID 1159580);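 further: tested at 20 µM; growth read once vehicle control cultures reached saturation at 30 °C; 1 = growth at the plate median or of vehicle wells; lower values mean less growth of the strain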
# Conditions: growth OD
structure (smiles),measurement,setting,value
C=C1CCC2C(CC2(C)C)C(=C)CC/C1=N\O (centres undefined),normalized growth,"S. cerevisiae deletion strains, locus YJL187C, strain SWE1, hits give low values",1.01
same,normalized growth,"S. cerevisiae deletion strains, locus YJR043C, strain POL32, hits give low values",0.905
same,normalized growth,"S. cerevisiae deletion strains, locus YJR075W, strain HOC1, hits give low values",0.894
same,normalized growth,"S. cerevisiae deletion strains, locus YKL009W, strain mrt4, hits give low values",0.879 (active)
same,normalized growth,"S. cerevisiae deletion strains, locus YKL068W, hits give low values",0.996
same,normalized growth,"S. cerevisiae deletion strains, locus YKL085W, strain MDH1 (second series), hits give low values",0.972
same,normalized growth,"S. cerevisiae deletion strains, locus YKL085W, strain MDH1, hits give low values",0.972
same,normalized growth,"S. cerevisiae deletion strains, locus YKL160W, strain elf1, hits give low values",1
same,normalized growth,"S. cerevisiae deletion strains, locus YKL190W, strain CNB1, hits give low values",1.01
same,normalized growth,"S. cerevisiae deletion strains, locus YKR001C, strain vps1, hits give low values",0.703 (active)
same,normalized growth,"S. cerevisiae deletion strains, locus YKR026C, strain gcn3, hits give low values",0.998
same,normalized growth,"S. cerevisiae deletion strains, locus YKR091W, strain srl3, hits give low values",0.995
same,normalized growth,"S. cerevisiae deletion strains, locus YLL001W, strain dnm1, hits give low values",1.01
same,normalized growth,"S. cerevisiae deletion strains, locus YLL026W, hits give low values",0.999
same,normalized growth,"S. cerevisiae deletion strains, locus YLL041C, strain sdh2, hits give low values",0.994
same,normalized growth,"S. cerevisiae deletion strains, locus YLR027C, strain aat2, hits give low values",1
same,normalized growth,"S. cerevisiae deletion strains, locus YLR039C, strain RIC1, hits give low values",0.441 (active)
same,normalized growth,"S. cerevisiae deletion strains, locus YLR058C, strain SHM2, hits give low values",1.01
same,normalized growth,"S. cerevisiae deletion strains, locus YLR102C, strain apc9, hits give low values",1.01
same,normalized growth,"S. cerevisiae deletion strains, locus YLR221C, strain rsa3, hits give low values",0.983
same,normalized growth,"S. cerevisiae deletion strains, locus YLR258W, strain gsy2, hits give low values",1.01
same,normalized growth,"S. cerevisiae deletion strains, locus YLR262C, strain YPT6 (second series), hits give low values",0.966
same,normalized growth,"S. cerevisiae deletion strains, locus YLR262C, strain YPT6, hits give low values",0.393 (active)
same,normalized growth,"S. cerevisiae deletion strains, locus YLR268W, strain sec22, hits give low values",0.936
same,normalized growth,"S. cerevisiae deletion strains, locus YLR320W, strain mms22, hits give low values",0.984
same,normalized growth,"S. cerevisiae deletion strains, locus YLR330W, strain CHS5, hits give low values",1.01
same,normalized growth,"S. cerevisiae deletion strains, locus YLR342W, strain FKS1 (second series), hits give low values",0.694 (active)
same,normalized growth,"S. cerevisiae deletion strains, locus YLR342W, strain FKS1, hits give low values",1.01
same,normalized growth,"S. cerevisiae deletion strains, locus YLR357W, strain rsc2, hits give low values",1.03
same,normalized growth,"S. cerevisiae deletion strains, locus YLR370C, strain arc18, hits give low values",0.996
same,normalized growth,"S. cerevisiae deletion strains, locus YLR371W, strain rom2, hits give low values",0.994
same,normalized growth,"S. cerevisiae deletion strains, locus YLR384C, strain iki3, hits give low values",0.992
same,normalized growth,"S. cerevisiae deletion strains, locus YLR418C, strain cdc73, hits give low values",0.847
same,normalized growth,"S. cerevisiae deletion strains, locus YML016C, strain PPZ1, hits give low values",0.999
same,normalized growth,"S. cerevisiae deletion strains, locus YML032C, strain rad52, hits give low values",0.89 (active)
same,normalized growth,"S. cerevisiae deletion strains, locus YML120C, strain ndi1, hits give low values",1.01
same,normalized growth,"S. cerevisiae deletion strains, locus YML124C, strain tub3, hits give low values",0.99
same,normalized growth,"S. cerevisiae deletion strains, locus YMR058W, strain fet3, hits give low values",1.01
same,normalized growth,"S. cerevisiae deletion strains, locus YMR078C, strain ctf18, hits give low values",0.978
same,normalized growth,"S. cerevisiae deletion strains, locus YMR125W, strain sto1, hits give low values",1.03
same,normalized growth,"S. cerevisiae deletion strains, locus YMR129W, hits give low values",1
same,normalized growth,"S. cerevisiae deletion strains, locus YMR205C, strain PFK2, hits give low values",0.992
same,normalized growth,"S. cerevisiae deletion strains, locus YMR223W, strain ubp8, hits give low values",0.906
same,normalized growth,"S. cerevisiae deletion strains, locus YMR231W, strain pep5, hits give low values",0.997
same,normalized growth,"S. cerevisiae deletion strains, locus YMR263W, strain SAP30, hits give low values",0.962
same,normalized growth,"S. cerevisiae deletion strains, locus YMR307W, strain GAS1, hits give low values",0.423 (active)
same,normalized growth,"S. cerevisiae deletion strains, locus YNL067W, strain RPL9B, hits give low values",0.942
same,normalized growth,"S. cerevisiae deletion strains, locus YNL071W, strain lat1, hits give low values",1
same,normalized growth,"S. cerevisiae deletion strains, locus YNL128W, strain TEP1, hits give low values",0.964
same,normalized growth,"S. cerevisiae deletion strains, locus YNL153C, strain GIM3, hits give low values",0.972
same,normalized growth,"S. cerevisiae deletion strains, locus YNL209W, strain ssb2, hits give low values",1
same,normalized growth,"S. cerevisiae deletion strains, locus YNL233W, strain BNI4, hits give low values",0.892
same,normalized growth,"S. cerevisiae deletion strains, locus YNL248C, strain rpa49, hits give low values",1
same,normalized growth,"S. cerevisiae deletion strains, locus YNL250W, strain rad50, hits give low values",0.991
same,normalized growth,"S. cerevisiae deletion strains, locus YNL271C, strain bni1, hits give low values",0.969
same,normalized growth,"S. cerevisiae deletion strains, locus YNL298W, strain CLA4, hits give low values",0.878 (active)
same,normalized growth,"S. cerevisiae deletion strains, locus YNL307C, strain MCK1, hits give low values",0.683 (active)
same,normalized growth,"S. cerevisiae deletion strains, locus YNL322C, strain KRE1 (second series), hits give low values",0.983
same,normalized growth,"S. cerevisiae deletion strains, locus YNL322C, strain KRE1, hits give low values",0.988
same,normalized growth,"S. cerevisiae deletion strains, locus YNR049C, strain mso1, hits give low values",0.997
same,normalized growth,"S. cerevisiae deletion strains, locus YNR052C, strain pop2, hits give low values",0.944
same,normalized growth,"S. cerevisiae deletion strains, locus YOL006C, strain TOP1, hits give low values",0.725
same,normalized growth,"S. cerevisiae deletion strains, locus YOL012C, strain htz1",1.35
same,normalized growth,"S. cerevisiae deletion strains, locus YOL147C, strain pex11, hits give low values",0.983
same,normalized growth,"S. cerevisiae deletion strains, locus YOR001W, strain rrp6, hits give low values",0.985
same,normalized growth,"S. cerevisiae deletion strains, locus YOR061W, strain CKA2, hits give low values",0.997
same,normalized growth,"S. cerevisiae deletion strains, locus YOR069W, strain VPS5, hits give low values",1.01
same,normalized growth,"S. cerevisiae deletion strains, locus YOR070C, strain gyp1, hits give low values",0.991
same,normalized growth,"S. cerevisiae deletion strains, locus YOR080W, strain dia2, hits give low values",1.01
same,normalized growth,"S. cerevisiae deletion strains, locus YOR083W, strain WHI5, hits give low values",0.989
same,normalized growth,"S. cerevisiae deletion strains, locus YOR106W, strain vam3, hits give low values",1
same,normalized growth,"S. cerevisiae deletion strains, locus YOR136W, strain idh2, hits give low values",0.972
same,normalized growth,"S. cerevisiae deletion strains, locus YOR144C, strain elg1, hits give low values",0.976
same,normalized growth,"S. cerevisiae deletion strains, locus YOR184W, strain ser1, hits give low values",0.697 (active)
same,normalized growth,"S. cerevisiae deletion strains, locus YOR265W, strain rbl2, hits give low values",0.993
same,normalized growth,"S. cerevisiae deletion strains, locus YOR270C, strain vph1, hits give low values",0.987
same,normalized growth,"S. cerevisiae deletion strains, locus YOR290C, strain snf2, hits give low values",0.972
same,normalized growth,"S. cerevisiae deletion strains, locus YOR316C, strain cot1, hits give low values",1
same,normalized growth,"S. cerevisiae deletion strains, locus YPL051W, strain arl3, hits give low values",1.03
same,normalized growth,"S. cerevisiae deletion strains, locus YPL055C, strain LGE1, hits give low values",0.844
same,normalized growth,"S. cerevisiae deletion strains, locus YPL078C, strain atp4, hits give low values",1
same,normalized growth,"S. cerevisiae deletion strains, locus YPL106C, strain sse1, hits give low values",1.05
same,normalized growth,"S. cerevisiae deletion strains, locus YPL240C, strain hsp82, hits give low values",1
same,normalized growth,"S. cerevisiae deletion strains, locus YPR119W, strain clb2, hits give low values",0.983
same,normalized growth,"S. cerevisiae deletion strains, locus YPR141C, strain kar3, hits give low values",1.01
same,normalized growth,"S. cerevisiae deletion strains, locus YPR163C, strain tif3, hits give low values",0.996
same,normalized growth,"S. cerevisiae deletion strains, locus YPR167C, strain met16, hits give low values",0.993
same,normalized growth,"S. cerevisiae deletion strains, strain wtn01, hits give low values",0.915
same,normalized growth,"S. cerevisiae strains, strain wild type, hits give low values",0.982

# From PubChem BioAssay AID1159580 (chemical genetic matrix, 2015)
